A short description of test [1]: APR_HepG2_CellCycleArrest_24hr: Apredica 24-hour HepG2 Assay for Cell Cycle Arrest (AID 2282905).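 Note: cell cycle arrest scored as ratio of 2N to 4N nuclear DNA content.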 The note with it: imaging, actives raise or lower the signal. The essentials: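 Step one: dose HepG2 with test compounds, 0.39–200 uM, 0.5% DMSO, 24 hr. Step two: fix, permeabilize, stain nuclei with Hoechst 33342. Step three: image six fields per well at 20x, quantify DNA content, fit bidirectionally relative to DMSO.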

Test [2] in a line: APR_HepG2_NuclearSize_24hr: Apredica 24-hour HepG2 Assay for Nuclear Size (AID 2282907). Particulars: high-content imaging, actives raise or lower the signal. The method, boiled down: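 After fixation and permeabilization, 24-hr-treated HepG2 cells were stained with Hoechst 33342 and imaged on an ArrayScan (20x). Doses spanned 0.39–200 uM in duplicate. Nuclear diameter changes in either direction were fitted relative to 0.5% DMSO controls.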

Test [3] is described as follows: APR_HepG2_CellLoss_24hr: Apredica 24-hour HepG2 Assay for Cell Loss (AID 2282908).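 For AC50: fit in both directions so a hit may be cell loss or gain.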 Particulars: high-content imaging. The essentials: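 Duplicate wells received compound at ten concentrations (0.39–200 uM; final DMSO 0.5% v/v). After fixation with formaldehyde, nuclei stained with Hoechst 33342 were imaged at 20x. Loss or gain of cell count was fitted relative to DMSO controls.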

A short description of test [4]: APR_HepG2_MicrotubuleCSK_24hr: Apredica 24-hour HepG2 Assay for Microtubule CSK Stabilty (AID 2282909). The note with it: HepG2 microtubule cytoskeleton imaging, actives raise or lower the signal. The essentials: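 Microtubule stability is scored from tubulin immunofluorescence in fixed HepG2 cells imaged at 20x. Cells receive ten compound concentrations up to 200 uM for 24 h; taxol and DMSO serve as positive and negative controls.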

The nature of test [5]: APR_HepG2_MitoticArrest_24hr: Apredica 24-hour HepG2 Assay for Mitotic Arrest (AID 2282910). Particulars: high-content imaging, actives raise or lower the signal. The method, boiled down:
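High-content imaging of fixed HepG2 cells labeled with Hoechst 33342 and anti-phospho-histone H3, after 24 h treatment. Ten concentrations 0.39 to 200 uM in duplicate, final DMSO 0.5%; changes fitted both directions relative to DMSO.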

Test [6] can be described thus: APR_HepG2_MitoMembPot_24hr: Apredica 24-hour HepG2 Assay for Mitochondrial Membrane Potential (AID 2282911). The note with it: imaging, actives raise or lower the signal. The essentials:
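HepG2 cells exposed 24 h to 0.39–200 uM compounds in duplicate, 0.5% v/v DMSO final. MitoTracker Red CMXRos 250 nM loaded 30 min before formaldehyde fixation; high-content imaging at 20x, bidirectional fit versus DMSO.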

The nature of test [7]: APR_HepG2_MitoMass_24hr: Apredica 24-hour HepG2 Assay for Mitochondrial Mass (AID 2282912). The note with it: high-content imaging, actives raise or lower the signal. The essentials:
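Readout: fluorescence of MitoTracker Red CMXRos (250 nM, added 30 min pre-fixation) in fixed HepG2 cells imaged by HCS. Exposure lasted 24 hr at 0.39–200 uM; increases and decreases were both fitted relative to DMSO.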

Test [8] in a line: APR_HepG2_p53Act_24hr: Apredica 24-hour HepG2 Assay for p53 Activation (AID 2282913).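 Note: p53 protein immunofluorescence averaged per cell in HepG2 with Hoechst nuclei.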 Particulars: high-content imaging, actives raise or lower the signal. The method, boiled down:
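HepG2 cells exposed 24 h to compounds at 0.39–200 uM in duplicate, 0.5% v/v DMSO final; fixed, permeabilized, stained with anti-p53 antibody and Hoechst 33342; fluorescence imaging; bidirectional curve fit versus DMSO.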

Test [9] can be described thus: APR_HepG2_CellCycleArrest_72hr: Apredica 72-hour HepG2 Assay for Cell Cycle Arrest (AID 2282914). The note with it: high-content imaging, actives raise or lower the signal. The method, boiled down: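 HepG2 cells exposed 72 h in duplicate to 0.39–200 uM compound, 0.5% DMSO final. Formaldehyde-fixed, Hoechst 33342-stained nuclei imaged at 20x, six fields per well; DNA content per valid cell quantified by cell-cycle image analysis, bidirectional fit versus DMSO.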

Test [10] in a line: APR_HepG2_CellLoss_72hr: Apredica 72-hour HepG2 Assay for Cell Loss (AID 2282915). Particulars: high-content imaging. The essentials:
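Cell number comes from Hoechst 33342-labelled nuclei, imaged at 20x after 3.7% formaldehyde fixation. Dosing was 0.39–200 uM, ten concentrations in duplicate, 0.5% DMSO final, for 72 h. Bidirectional fit relative to DMSO baseline.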

Test [11] is described as follows: APR_HepG2_P-H2AX_72hr: Apredica 72-hour HepG2 Assay for H2AX Phosphorylation (AID 2282916).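 Note: phospho-histone H2A.x immunostain intensity per cell marking DNA damage.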 The note with it: imaging, actives raise or lower the signal. The method, boiled down: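 Phospho-H2A.x imaging endpoint in HepG2 after 72 hr compound exposure (0.39–200 uM, duplicate wells). Activity derived by bidirectional curve fitting with DMSO as baseline.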
Test [12] can be described thus: APR_HepG2_MitoMembPot_72hr: Apredica 72-hour HepG2 Assay for Mitochondrial Membrane Potential (AID 2282917). Particulars: imaging, actives raise or lower the signal. The method, boiled down:
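Membrane potential read by MitoTracker Red CMXRos (250 nM, 30 min, pre-fixation) fluorescence imaging of HepG2 after 72 hr exposure. Ten concentrations, 0.39–200 uM, duplicate wells, 0.5% DMSO; fitted in both directions against DMSO baseline.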

Test [13] in a line: APR_HepG2_MitoticArrest_72hr: Apredica 72-hour HepG2 Assay for Mitotic Arrest (AID 2282918). Particulars: high-content imaging, actives raise or lower the signal. The essentials:
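HepG2 cells treated 72 h at 0.39–200 uM, 0.5% DMSO final; formaldehyde-fixed, stained with Hoechst 33342 and phospho-histone H3 antibody, imaged by high-content fluorescence; bidirectional fit versus DMSO.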

Test [14] can be described thus: APR_HepG2_MicrotubuleCSK_72hr: Apredica 72-hour HepG2 Assay for Microtubule CSK Stabilty (AID 2282919). The note with it: HepG2 microtubule cytoskeleton, high-content imaging, actives raise or lower the signal. The essentials: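 High-content imaging of alpha-tubulin staining in fixed HepG2 cells after 72 hr treatment with ten concentrations from 0.39 to 200 uM (0.5% DMSO). Fitting was bidirectional against DMSO; taxol served as positive control.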

A short description of test [15]: APR_HepG2_P-H2AX_24hr: Apredica 24-hour HepG2 Assay for H2AX Phosphorylation (AID 2282920). The note with it: high-content imaging, actives raise or lower the signal. The method, boiled down:
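HepG2 cells dosed 24 h at 0.39–200 uM (10 points, duplicate, 0.5% DMSO final). Formaldehyde-fixed and permeabilized, then immunostained for phospho-H2A.x with Hoechst. Fluorescence quantified by high-content imaging, fitted bidirectionally versus DMSO.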

Test [16] can be described thus: APR_HepG2_StressKinase_72hr: Apredica 72-hour HepG2 Assay for Stress Kinase (AID 2282921). Particulars: HepG2 stress kinase (phospho-c-Jun) imaging, actives raise or lower the signal. The essentials:
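Stress kinase signal reflects nuclear phospho-c-Jun staining in fixed, permeabilized cells exposed 72 h to compound at 0.39–200 uM; DMSO-normalized, fitted for increases or decreases.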

The nature of test [17]: APR_HepG2_StressKinase_24hr: Apredica 24-hour HepG2 Assay for Stress Kinase (AID 2282922). Particulars: HepG2 stress kinase (phospho-c-Jun) imaging, actives raise or lower the signal. The essentials:
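High-content imaging of phospho-c-Jun immunofluorescence in fixed, permeabilized HepG2 cells after 24 h dosing. Ten concentrations, 0.39 to 200 uM, run in duplicate at 0.5% v/v DMSO; gain or loss of signal versus DMSO.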

A short description of test [18]: APR_HepG2_p53Act_72hr: Apredica 72-hour HepG2 Assay for p53 Activation (AID 2282923).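 Note: average cellular p53 protein immunofluorescence intensity in HepG2 cells.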 Particulars: high-content imaging, actives raise or lower the signal. The method, boiled down: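 Fixed-cell p53 staining (sheep primary, Cy5 secondary) measured by fluorescence imaging following 72 hr treatment at 0.39–200 uM in 0.5% DMSO; DMSO served as negative control and baseline.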

Test [19] in a line: APR_HepG2_MitoMass_72hr: Apredica 72-hour HepG2 Assay for Mitochondrial Mass (AID 2282924).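 Note: MitoTracker Red CMXRos stain intensity per cell imaged as mitochondrial mass.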 The note with it: high-content imaging, actives raise or lower the signal. The method, boiled down:
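Readout is imaged MitoTracker Red (250 nM, 30 min, pre-fixation) signal, fitted bidirectionally against DMSO baseline. Human HepG2 liver cells received compound 0.39–200 uM in duplicate for 72 hr, final DMSO 0.5%.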

A short description of test [20]: APR_HepG2_NuclearSize_72hr: Apredica 72-hour HepG2 Assay for Nuclear Size (AID 2282925). The note with it: high-content imaging, actives raise or lower the signal. The essentials: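 Nuclear size was read by high-content imaging of Hoechst 33342 stain after formaldehyde fixation. Compounds ran 72 h on HepG2 at 0.39 to 200 uM, with final DMSO 0.5% v/v. Curves fitted both directions relative to DMSO control.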

The source made the active and inactive calls. Rule for the calls: active = hit-call score of the fitted dose curve at least 0.9, where 1 is the maximum; inactive = score below 0.9.

Take `O=Cc1ccco1`: the molecule was called inactive in test [1], in test [2], in [3], in test [4], in [5] and in [6]. Further, the molecule was classed as inactive in test [7], in test [8], in test [9], in test [10], in test [11] and in test [12]. Further, the molecule was called inactive in test [13], in test [14], in [15], in [16], in test [17] and in test [18]. The call in [19] and in test [20] was inactive.
As for `CCC[CH2][Sn]([Cl])([CH2]CCC)[CH2]CCC`, the AC50 in test [1] was 100 µM (active); in [3], 1.12 µM (active); in [4], 0.908 µM (active); in [5], 0.336 µM (active); in test [7], 100 µM (active); in test [8], 0.388 µM (active). In addition, the half-maximal activity concentration (AC50) is 0.0548 µM (active) in test [9]; 0.574 µM (active) in test [10]; 0.0111 µM (active) in test [11]; 0.0382 µM (active) in [13]; 1.41 µM (active) in [15]; 3.39 µM (active) in test [17]. Moreover, the concentration at half-maximal activity (AC50) in test [18] was 0.0297 µM (active); in test [19], 0.0466 µM (active). In addition, the molecule was classed as inactive in [2], in test [6], in [12], in test [14], in test [16] and in [20].
As to `[Cl-].[Cl-].[Hg+2]`, the result in test [1], in [9], in test [11], in test [12], in [16] and in test [18] was inactive. Besides, the molecule was called inactive in [19] and in test [20]. The AC50 in test [2] is 31.9 µM (active); in test [3], 31.3 µM (active); in test [4], 28.9 µM (active); in test [5] it was 23.7 µM (active); in test [6], 74.4 µM (active); in [7] it was 28 µM (active). In addition, the half-maximal activity concentration (AC50) was 15.7 µM (active) in [8]; 20.3 µM (active) in test [10]; 17.6 µM (active) in test [13]; 13.2 µM (active) in [14]; 21.5 µM (active) in [15]; 19.8 µM (active) in test [17].
As for `CC(O)CCO` (stereo not drawn), the result in test [1], in test [2], in test [3], in test [4], in test [5] and in test [6] was inactive. The call in [7], in [8], in [9], in test [10], in test [11] and in test [12] was inactive. Further, the molecule was called inactive in [13], in [14], in test [15], in [16], in test [17] and in [18]. The molecule was classed as inactive in [19] and in [20].
Consider `O=C(N[C@H](c1ccccc1)[C@@H]1CN2CCC1CC2)c1c(Cl)ccc(C(F)(F)F)c1Cl`, for which the half-maximal activity concentration (AC50) in test [1] was 60.8 µM (active); in [2], 88.8 µM (active); in [3], 120 µM (active); in [5], 78.7 µM (active); in test [8] it was 101 µM (active); in test [9], 30.6 µM (active). Further, the AC50 in test [10] was 64 µM (active); in test [11], 44 µM (active); in test [13] it was 24 µM (active); in [15] it was 117 µM (active). Also, the outcome in [4], in test [6], in [7], in [12], in test [16] and in test [17] was inactive. Besides, the molecule was called inactive in test [18], in test [19] and in test [20].
Turning to `O=C(Oc1ccc(Br)cc1)N1CCN2CCC1CC2`, the outcome in test [1], in [2], in test [3], in test [4], in [5] and in test [6] was inactive. The molecule was called inactive in test [7], in test [8], in test [12], in test [15], in [16] and in [17]. Moreover, the molecule was classed as inactive in [19] and in test [20]. Besides, the AC50 was 96.3 µM (active) in test [9]; 80.8 µM (active) in test [10]; 101 µM (active) in test [11]; 106 µM (active) in [13]; 103 µM (active) in [18].

The values are drawn from PubChem BioAssay (EPA / NIEHS).
